In PubChem BioAssay (NCI) one finds growth data, which are given here for 39 molecules.

Where “and” joins values, the source holds several entries; their conditions need not be identical. Identical values can stand only once. About 83,000 compounds went through this panel and 20% of them were active in at least one assay; those are over-represented in the sample as a whole.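 96-well plates, one dose, 48 hours. Percent growth reported; active if below 10.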 Values without a mark were called inactive. Calls of active or inactive are those of the source.

For the experiment, the system named is MDA-MB-468 breast. Description: NCI-60 one-dose screen, 48 h (100 = growth as untreated, 0 = no growth, -100 = all killed). The note with it: 10 µM unless noted.
As to `CCN(CC)CCCC(Nc1c2ccc(Cl)cc2nc2ccc(OC)cc12)c1ccc(F)cc1` (centres undefined), the growth is 90.5%. With `NC(=NCCCOc1ccc(Cl)cc1)Nc1ccc(Cl)cc1`, the growth is -14.9% (active). The value for `COc1cc(NC(C)CCCN)c2ncccc2c1Oc1ccc(Cl)cc1` (centres undefined) was 58.6%; that for `O=C1CCCN1C1CCN(Cc2cc3ccccc3[nH]c2=O)c2ccccc21` (centres undefined) was 83.5%; that for `O=C1c2c(c3c4ccccc4[nH]c3c3ccc4ccccc4c23)C(=O)N1CCN1CCCCC1` was -0.798% (active). The value for `CN1C2C=CC(=O)C1C1C(=O)N(c3ccccc3)C(=O)C12` (centres undefined) was 0.669% (active). In the case of `Oc1ccc(-c2nc3ccc4[nH]ncc4c3c3c2CCCC3)c(F)c1`, the growth was 18.2%. On to `CCCNC(=O)Oc1ccc(/C(=C(/C)Cc2ccc(OC)cc2)c2ccc(OCCN3CCCCC3)cc2)cc1`, for which the growth was 79.6%. With `CN(C)c1ccc(/C=C/C=N/NC(=O)c2cc(O)c(O)c(O)c2)cc1`, the growth is 89.1%. As for `N#Cc1c(-c2cccc(Cl)c2)cc(-c2cccc(Cl)c2)[nH]c1=O`, the growth was 73.2%. For `COc1cc(/C=C/c2cc(/C=C/c3ccc(O)c(OC)c3)n(C(=O)c3ccccc3Br)n2)ccc1O`, the growth was 2.97% (active).

For `O=C(/C=C/c1sc(Cl)nc1Cl)c1ccccc1`, the growth is 55.3%. Regarding `COC(=O)[C@H]1CCCN1C(=O)C1CCCN1C(=O)[C@@H](Cc1ccccc1)NC(=S)Nc1cc(C(F)(F)F)cc(C(F)(F)F)c1` (some centres undefined), the growth is 100% and 58.2%. As to `CCN1C(=S)N(CC)C2C1NC(=S)N2/N=C/C=C/c1ccccc1` (centres undefined), the growth was 2.3% (active). The value for `CC1(C)CC(O)CCCCCCOc2c(CN)cccc2NC(=O)c2nc(cnc2N)-c2ccc(cc2)S1(=O)=O` (centres undefined) was 6.87% (active); that for `Cn1c(N)c(N=O)c(=O)[nH]c1=O` was 115%. For the molecule `COc1cc(-c2n/c(=C\c3c(O)[nH]c4cc(Cl)ccc34)cc3c2=Nc2ccccc2-3)cc(OC)c1OC`, the growth is 73.7%.

In the case of `CC1=C(C(=O)/C=C/c2ccc(N(C)C)cc2)C(c2ccccc2)NC(=S)N1` (centres undefined), the growth was 102%. For the molecule `O=C1C(Cl)=C(Nc2ccc3cn[nH]c3c2)C(=O)c2ccccc21`, the growth was -82.9% (active).

As for `O=C(CCC(=O)N1CCOCC1)OCCCCCCSc1ccc([N+](=O)[O-])c2nonc12`, the growth was -43.1% (active). As for `CC1=C2[C@@H](CC1)[C@]1(C)O[C@@](C3CCNCC3)(C[C@H]1OC(=O)CO)[C@H]2OC(=O)/C=C/c1ccccc1`, the growth is 75.3%. On to `C=CC(=O)Nc1cccc(Nc2nc(Nc3ccc(OCCOC(F)F)cc3)ncc2F)c1`, for which the growth is -27.9% (active). As to `COc1cc(C2CC(=O)Nc3c2c(C)nn3-c2nc3ccccc3[nH]2)cc(OC)c1O` (centres undefined), the growth was 18.5%. For the molecule `O=[N+]([O-])c1ccc(Sc2ncccn2)c([N+](=O)[O-])c1`, the growth is 5.95% (active).

On to `N#Cc1c(Nc2ccccc2)nn2cc(-c3nc4ccccc4s3)c(N)nc12`, for which the growth was 73.8%.

On to `CN(CCCCN(C[C@H]1Cc2ncccc2CN1)[C@H]1CCCc2cccnc21)C1CCC(F)(F)CC1`, for which the growth was 95.3%. For the molecule `Cc1ccc(/C=N\NC(=O)c2[nH]c3ccc(F)cc3c2-c2ccccc2)cc1`, the growth was -14.5% (active).

As to `COc1cccc(-c2nn(-c3ccccc3)cc2-c2ccnc(NCCNC(=O)Nc3ccc(Cl)c(Cl)c3)c2)c1`, the growth is -17.4% (active). In the case of `C#Cc1cccc(NC(=O)Nc2cccc(N=C=S)c2)c1`, the growth was 106% [8.25 µM]. `CCN(CC)c1ccc(/C=C2/NC(=O)NC2=O)cc1`: the growth was 37.8%. On to `Clc1ccc(-c2nc(Br)cn3ccnc23)cc1`, for which the growth is 78.9%.

`CC(C)CCSc1nc(Nc2ccccc2)c(C#N)c(-c2ccc(F)cc2)n1`: the growth is 60.6%. As for `CN(C)c1ccc(NC(=O)c2ccc(/C=C/C(=O)c3ncc[nH]3)cc2)cc1`, the growth is 45.6%. As for `O=S(=O)(Oc1ccc(-c2ccc3sccc3c2)cc1)c1ccc(F)cc1`, the growth is 86.9%.

Consider `C=C(C)[C@@H]1CC[C@]2(C(=O)NCC#CCN3CCN(C)CC3)CC[C@]3(C)[C@H](CC[C@@H]4[C@@](C)(CCC#N)[C@H](C(=C)C)CC[C@]43C)[C@@H]12`, for which the growth is 18.7%. On to `COC(=O)C(C)Oc1ccc(OC#N)cc1` (centres undefined), for which the growth is 99%. The same measure for `Cc1ccc(-c2nc(C#N)c(S(=O)(=O)N(C)C)o2)cc1`: 81.6%. The value for `C=C1C(=O)C2CCC1C2` (centres undefined) was 110%; that for `Cc1cc2ncc(-c3cc4ccccc4c(N4CCN(C)CC4)n3)nc2cc1C` was -76.6% (active).
